# From PubChem BioAssay (NCI)
# Compounds without any hit were thinned out: in the full panel of roughly 83,000, 20% have a hit.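 A percent growth of 40 corresponds to 60% growth inhibition; 0 means no net growth; -100 means all cells died. Active threshold: below 10.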 Unmarked numbers belong to inactive results. Activity calls are given as the source filed them.
# Legend:
# Test in all cases: NCI-60 one-dose screen, 48 h (100 = growth as untreated, 0 = no growth, -100 = all killed)
# Details in all cases: 10 µM unless noted
# SR leukemia = tested on: SR leukemia
# RPMI-8226 leukemia = tested on: RPMI-8226 leukemia
# OVCAR-8 ovarian = tested on: OVCAR-8 ovarian
# OVCAR-5 ovarian = tested on: OVCAR-5 ovarian
# OVCAR-4 ovarian = tested on: OVCAR-4 ovarian
# SK-OV-3 ovarian = tested on: SK-OV-3 ovarian
# IGROV1 ovarian = tested on: IGROV1 ovarian
# OVCAR-3 ovarian = tested on: OVCAR-3 ovarian
# HS 578T breast = tested on: HS 578T breast
# NCI/ADR-RES ovarian = tested on: NCI/ADR-RES ovarian
# T-47D breast = tested on: T-47D breast
# BT-549 breast = tested on: BT-549 breast
# MDA-MB-435 melanoma = tested on: MDA-MB-435 melanoma
# SW-620 colon = tested on: SW-620 colon
# MCF7 breast = tested on: MCF7 breast
# HCT-116 colon = tested on: HCT-116 colon
# HCC-2998 colon = tested on: HCC-2998 colon
# KM12 colon = tested on: KM12 colon
SMILES,growth (SR leukemia),growth (RPMI-8226 leukemia),growth (OVCAR-8 ovarian),growth (OVCAR-5 ovarian),growth (OVCAR-4 ovarian),growth (SK-OV-3 ovarian),growth (IGROV1 ovarian),growth (OVCAR-3 ovarian),growth (HS 578T breast),growth (NCI/ADR-RES ovarian),growth (T-47D breast),growth (BT-549 breast),growth (MDA-MB-435 melanoma),growth (SW-620 colon),growth (MCF7 breast),growth (HCT-116 colon),growth (HCC-2998 colon),growth (KM12 colon)
COc1ccc(Cl)cc1Nc1nc(C(F)(F)F)ccc1C(=O)N/N=C/c1cccnc1,25.1%,32.5%,42%,57%,29.7%,53.9%,40.3%,29.3%,59.6%,41.8%,46.9%,47.1%,58.4%,47.5%,33.3%,43.2%,53.6%,59.5%
COc1ccc(C/C(C)=C(\c2ccc(Cl)cc2)c2ccc(OCCN3CCCCCC3)cc2)cc1,9.97% (active),54.3%,89.4%,82.5%,95.7%,103%,78.1%,80.4%,98.4%,85.7%,56.8%,94.9%,88.7%,58.4%,62.7%,56.5%,83.1%,73.9%
COc1ccc(CCN2CC=Cn3c2nc2ccccc2c3=O)cc1,22.1%,21.4%,22.2%,45%,41.6%,59.8%,32.2%,-1.6% (active),37.9%,15%,75%,17.2%,-4.94% (active),25.9%,18.9%,10.2%,5.15% (active),4.27% (active)
c1ccc2c(Nc3cccc4ccccc34)cccc2c1,31.6%,68.3%,65.7%,103%,86%,59.5%,56.8%,43.8%,62.6%,29.8%,65.2%,62.8%,-27.7% (active),19%,43.9%,30.3%,78.4%,33.6%
CNc1nc(C)c(-c2nc(Nc3cccc(S(N)(=O)=O)c3)ncc2F)s1,-18.5% (active),2.6% (active),8.76% (active),3.14% (active),29.2%,8.56% (active),4.94% (active),10.2%,3.64% (active),5.57% (active),-2.75% (active),-17.1% (active),17.6%,8% (active),1.33% (active),5.28% (active),2.96% (active),5.25% (active)
O=C1/C(=C/c2ccccc2)CN(CCC(=O)N2C/C(=C\c3ccccc3)C(=O)/C(=C/c3ccccc3)C2)C/C1=C\c1ccccc1,16.5%,-18.8% (active),16.9%,91%,67.8%,51.3%,70.6%,32.8%,58.1%,76.1%,26.6%,56.3%,-40.7% (active),7.07% (active),-2.24% (active),-60.6% (active),26.7%,10.1%
CC1=CC(=O)CC(C)(C)[C@@]1(O)/C=C/[C@@H](C)O,111%,109%,90.1%,103%,106%,113%,107%,108%,105%,95.6%,91.7%,105%,102%,105%,84.6%,101%,94.7%,102%
Cc1cc(Cl)ccc1Nc1nc(C(F)(F)F)ccc1C(=O)N/N=C/c1ccc(F)cc1,-30.8% (active),-41.5% (active),23.1%,18.6%,5.75% (active),21.3%,8.97% (active),9.84% (active),4.52% (active),10.5%,28.4%,3.74% (active),31.9%,12.7%,-15.2% (active),8.67% (active),12.4%,7.78% (active)
COc1cc2c(=O)n(CC3CCCCC3)c3c4cc[nH]c4ncc3c2cc1OC,6.22% (active),34.5%,26.9%,52.3%,19.3%,47.7%,23.6%,38.7%,-4.62% (active),33.8%,44.9%,25.9%,55.3%,30.3%,19.8%,28.9%,62.3%,19%
COc1ccc(/C=C/C(=O)c2c(O)c(C)c(O)c3c2OC2=CC(O)=C(C(C)=O)C(=O)[C@]23C)cc1,-17.6% (active),-28.9% (active),-14.9% (active),7.96% (active),12.1%,-24.9% (active),-8.12% (active),-20.5% (active),-9.2% (active),-13.5% (active),-17.1% (active),-19.9% (active),-66.9% (active),6.73% (active),-2.88% (active),-8.41% (active),-30.2% (active),-4.07% (active)
O=C(O)c1cccnc1Br,89.4%,112%,106%,101%,102%,94.4%,98.1%,104%,110%,99.3%,85.4%,110%,102%,110%,96.8%,98.1%,98.5%,113%
CC/C(Cc1ccccc1)=C(/c1ccc(O)cc1)c1ccc(OCCN2CCCC2)cc1,-40.2% (active),-44.1% (active),-6.37% (active),19.8%,-6.26% (active),63%,13.9%,-79.6% (active),-28% (active),-8.18% (active),-25.2% (active),44.7%,-100% (active),-78.4% (active),-67.7% (active),-87.1% (active),-90.9% (active),-75.4% (active)
O=C(Cc1ccccc1)c1ccc(Cl)cc1,96.7%,160%,103%,83.2%,107%,107%,105%,111%,120%,96.6%,91.1%,106%,94.3%,99%,95.6%,93.2%,99%,101%
Nc1cc(O)cc2cccnc12,73%,68.9%,80.9%,107%,105%,83.4%,53.4%,88.8%,121%,87.3%,83.9%,87%,-9.72% (active),79.7%,55.8%,80.3%,100%,99.8%
Brc1cccc(-c2nc(-c3ccc4c(c3)OCCO4)co2)c1,37.7% [25 µM],58.1% [25 µM],71.8% [25 µM],81.4% [25 µM],81% [25 µM],69.7% [25 µM],62.1% [25 µM],32.7% [25 µM],65.4% [25 µM],28.5% [25 µM],46.6% [25 µM],68.7% [25 µM],-31.9% [25 µM] (active),23% [25 µM],37% [25 µM],31.8% [25 µM],92.1% [25 µM],38.5% [25 µM]
O=C1c2cc3c(cc2-c2c1c1cc(F)c(F)cc1c(=O)n2C[C@H](O)CO)OCO3,-16.5% (active),-0.801% (active),4.44% (active),4.09% (active),7.88% (active),-4.97% (active),8.38% (active),-8.12% (active),42.1%,-17% (active),-9.55% (active),0.808% (active),-11% (active),11.7%,3.86% (active),3.5% (active),10.7%,5.01% (active)
c1c2c(cc3c1OCO3)Cc1cc3c(cc1Cc1cc4c(cc1C2)OCO4)OCO3,91.9%,111%,101%,102%,98.3%,101%,104%,123%,104%,113%,108%,113%,105%,109%,90.8%,115%,112%,126%
